# Assay results from PubChem BioAssay (NCI).
# Compounds without any hit were thinned out: in the full panel of roughly 83,000, 20% have a hit.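 Method: cells in 96-well plates; compound added at one concentration; 48 h incubation; percent growth measured; values under 10 scored active.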 A number with no mark means an inactive call. The source made the active and inactive calls.
# System: NCI-H322M lung
# Experiment: NCI-60 one-dose screen, 48 h (100 = growth as untreated, 0 = no growth, -100 = all killed)
# Settings: 10 µM unless noted
row,Compound,growth
1,COC(=O)[C@@H](Cc1c[nH]c2ccccc12)NC(=O)/C=C/c1ccccc1,33.8%
2,NNc1ccc(S(N)(=O)=O)cc1,110%
3,COc1ccc(-c2ccc(-c3ccc(C(=N)N)s3)s2)cc1,-93.4% (active)
4,O=P(O)(O)C(O)(Cc1cccnc1)P(=O)(O)O,107%
5,O=C1OC(/C=C/c2ccccc2)=NC/1=C/c1ccccc1[N+](=O)[O-],84.6%
6,N/C(=N\O)c1ncc(-c2ccc(C(F)(F)F)cc2)c(NC2CCCCCC2)n1,-95.8% [100 µM] (active)
7,Cc1cc(Nc2c3ccccc3nc3ccccc23)ccc1NS(C)(=O)=O,34.3%
8,COC(=O)[C@H](Cc1cn(C)cn1)NC(=O)[C@H](CC(C)C)NC(=O)Nc1cc(C(F)(F)F)cc(C(F)(F)F)c1,-97.8% [100 µM] (active)
9,N=C(N)c1ccc(-c2ccc(-c3cccs3)s2)cc1F,-92.4% (active)
10,O=C(Nc1cccc(Cl)c1)Nc1ccccc1Cl,99.8%
11,CCCCCCCCCCCCCC,105%
12,Cc1nn(-c2ccccc2)c2nc3c(nc12)C1=NCCN1C(c1ccc(Cl)cc1)N3 (stereo unspecified),77.4%
13,COc1cc(OC)c(C(=O)/C=C/c2cccc(OC(C)=O)c2)cc1CC=C(C)C,98.9%
14,C[N+](C)(C)CCCCCCCCCC[N+](C)(C)C,118%
15,Cc1cc2nc(CN)[nH]c2cc1C,107%
16,CC(=O)C1CCC2C3CC(C)=C4CC(O)CCC4(C)C3CCC12C (stereo unspecified),103%
